Most compounds without a hit are left out; they make up all but 4.6% or so of the library.
PK Bst: Pyruvate Kinase; purified pyruvate kinase, luminescence ATP production; ribose 5-phosphate activator present at AC10; Potency, µM; 51,000 compounds, 1.2% hits; AID 361, 2006; in the data active = potency below about 11 µM; inconclusive = mostly about 12 µM to 25 µM;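 the screen sought inhibitors and activators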;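 also: scaled between full activation by ribose 5 phosphate and full inhibition by luteolin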
USP2a inh: qHTS Assay for Inhibitors of Ubiquitin-specific Protease USP2a. AID 927, 2007. USP2a enzymatic assay, qHTS inhibition. Ubiquitin carboxyl-terminal hydrolase 2 (Homo sapiens), O75604. Potency, µM (series often up to 38.3 µM), for inactives: top-dose activity change, negative = inhibition, actives largely listed as inhibitors. 60,000 compounds, 0.1% hits; also: nearly all actives have a fitted effect of over 60% in size
Target sequence (O75604 whole entry, looked up): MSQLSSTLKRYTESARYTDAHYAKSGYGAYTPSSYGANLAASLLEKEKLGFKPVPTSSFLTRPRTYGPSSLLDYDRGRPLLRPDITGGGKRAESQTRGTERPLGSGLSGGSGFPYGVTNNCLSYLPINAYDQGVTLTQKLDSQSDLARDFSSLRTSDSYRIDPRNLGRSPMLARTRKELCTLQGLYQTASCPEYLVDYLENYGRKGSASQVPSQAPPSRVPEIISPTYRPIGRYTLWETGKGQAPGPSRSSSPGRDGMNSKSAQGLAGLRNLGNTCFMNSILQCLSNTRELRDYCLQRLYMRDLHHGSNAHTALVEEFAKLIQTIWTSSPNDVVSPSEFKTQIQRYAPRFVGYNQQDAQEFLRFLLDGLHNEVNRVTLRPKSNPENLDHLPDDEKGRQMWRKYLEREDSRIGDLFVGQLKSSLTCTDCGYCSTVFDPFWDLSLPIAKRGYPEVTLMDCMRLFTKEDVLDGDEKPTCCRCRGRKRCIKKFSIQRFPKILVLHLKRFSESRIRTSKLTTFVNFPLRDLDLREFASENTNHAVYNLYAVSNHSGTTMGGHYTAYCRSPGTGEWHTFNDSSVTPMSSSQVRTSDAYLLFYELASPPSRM
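USP2 core (20nM final) preincubated 30 min RT with compound, then Ub-PLA2 20nM and NBD C6-HPC 20uM final added; buffer 20mM Tris-HCl pH 8.0, 2mM CaCl2. Fluorescence Ex 460/Em 535 read at 0 and 2.5 h; normalized to NEM.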
Hsp90 Hop PPI: qHTS Assay for Disrupters of an Hsp90 Co-Chaperone Interaction; Hsp90 C-terminal peptide / TPR2A (Hop) interaction, human; AlphaScreen TPR2A-His6 binding biotin-Hsp90 C-terminal peptide; Potency, µM (highest dose often 57 µM), inactives show at the highest dose activity change, negative = inhibition; 71,000 compounds, 0.44% hits; active = well fitted curve in either direction with a large enough effect; inconclusive = small, poorly fitted or top-dose-only effect, or another doubt; also: % is scaled to controls: 0 for no effect and ±100 for the full control effect
ALOX15 inhib: qHTS Assay for Inhibitors of 15-hLO (15-human lipoxygenase) | purified 15hLO-1, xylenol orange hydroperoxide absorbance | 74,000 compounds, 1.4% hits | AID 887, 2007 | Polyunsaturated fatty acid lipoxygenase ALOX15 (Homo sapiens), P16050 | Potency, µM (highest dose often 57.1 µM), without a hit: at the highest dose activity change, negative = inhibition, most hits filed as inhibitors; also: % is scaled to controls: 0 for no effect and ±100 for the full control effect; nearly all actives have a fitted effect of over 55% in size
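Quantitative HTS in 25 mM Hepes pH 7.5 containing 0.01% Triton X-100: human 15hLO-1 at 40 nM, arachidonic acid at 50 uM, 6 min turnover. Product quantified via ferrous oxidation/xylenol orange, 573:405 nm absorbance ratio.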
Tau filament bind: qHTS Assay for Tau Filament Binding; Microtubule-associated protein tau (Homo sapiens), P10636; recombinant tau filaments, thioflavin S fluorescence, 15 h; filaments grown with octadecylsulfate alongside compound; Potency, µM (top dose mostly 57.1 µM), inactives show at the top dose activity change, negative = inhibition; 71,000 compounds, 2% hits;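 also: % is scaled to controls: 0 for no effect and ±100 for the full control effect; actives lower thioflavin S fluorescence by blocking filaments or displacing dye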
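Read-out: ThS fluorescence, 450 nm excitation/510 nm emission; lower signal marks blocked filament formation or displaced dye. Tau at 1 uM with 30 uM ODS, 10 uM ThS, 5 mM DTT, 100 mM NaCl, 10 mM HEPES pH 7.4; 15 h, 37 C.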
GBA activity: Glucocerebrosidase. Lysosomal acid glucosylceramidase (Homo sapiens), P04062. purified enzyme, resorufin glucoside fluorescence (screen aimed at inhibitors), 20 min. Potency, µM. 48,000 compounds, 1.1% hits. AID 360, 2006; in the data active = potency below about 15 µM; inconclusive = mostly about 16 µM to 33 µM;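 also: the screen sought inhibitors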
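Compounds titrated against 0.2 nM normal enzyme, 30 uM resorufin beta-D-glucopyranoside substrate, citrate/phosphate buffer with taurocholate and tween-20, pH 5.9. Reaction ran 20 min at room temperature; fluorescence (Ex 548/Em 600) gave AC50.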
* = called active by the depositor; [ ] = another dose, or the depositor's remark. Unless noted, calls follow the shape of the dose curve; as a rule, active = well fitted curve in the direction sought with a large enough effect; inconclusive = small, poorly fitted or top-dose-only effect, or another doubt; inactive = no such curve, though single readings can be large; an effect the other way counts as inactive or inconclusive. Potency is read from the fitted curve at half-maximal effect.

What do the screens show for `Cc1nnc(NC(=O)c2ccccc2F)s1`?
PK Bst: >57; USP2a inh: -6%; Hsp90 Hop PPI: 0%; ALOX15 inhib: 5%; Tau filament bind: -3%; GBA activity: 7.9*

How did CCCCSc1nnc(-c2ccccc2N)c(=O)[nH]1 do in these assays?
ALOX15 inhib: -4%

How did CCCCc1ccc(-c2ccc(C)cc2O)nc1 do in these assays?
PK Bst: 9.8*; USP2a inh: -6%; Hsp90 Hop PPI: inconclusive; ALOX15 inhib: 3%; Tau filament bind: -4%; GBA activity: >77

Results for CCOC(=O)CSc1nc(-c2ccc3c(c2)OCO3)ccc1C#N ?
PK Bst: 4.3*

Results for O=C1OCCC1Sc1nnc(-c2ccccc2)o1 (stereo unspecified) ?
PK Bst: 8.8*; USP2a inh: 0%; Hsp90 Hop PPI: 6%; ALOX15 inhib: -2%; Tau filament bind: 12%; GBA activity: >77

What do the screens show for `O=C(O)c1cc(NCc2ccccc2C(F)(F)F)ccc1N1CCOCC1`?
PK Bst: >57; USP2a inh: 9%; Hsp90 Hop PPI: 0%; ALOX15 inhib: 16%; Tau filament bind: -3%; GBA activity: 13*

What do the screens show for `COc1cc(-n2nc(C)c3c2OC(N)=C(C#N)C3c2ccccc2)c(Cl)c(Br)c1O` (stereo unspecified)?
PK Bst: >57; USP2a inh: -5%; Hsp90 Hop PPI: -24%; ALOX15 inhib: -14%; Tau filament bind: 25µM*; GBA activity: inconclusive

How did Cn1cc(C(=O)c2ccc(F)cc2)cc1-c1nc2ccccc2n1C do in these assays?
PK Bst: >57; USP2a inh: 17%; Hsp90 Hop PPI: -8%; ALOX15 inhib: -5%; Tau filament bind: 12%

How did CC1=C(C(=O)Nc2ccccc2)C(c2ccc3c(c2)OCO3)C2=C(CCCC2=O)N1 (stereo unspecified) do in these assays?
PK Bst: >57; USP2a inh: 9%; Hsp90 Hop PPI: 0%; ALOX15 inhib: 5%; Tau filament bind: 9%; GBA activity: >77

Results for O=C(Nc1ccc(-c2nnc(-c3ccccc3)o2)cc1)C(F)(F)F ?
ALOX15 inhib: 14%

What do the screens show for `CN(C)c1oc(COc2ccc(F)cc2)nc1C#N`?
PK Bst: >57; USP2a inh: -3%; Hsp90 Hop PPI: -13%; ALOX15 inhib: -4%; Tau filament bind: 5%; GBA activity: >77

How did c1ccc2c[n+](CCCC[n+]3ccc4ccccc4c3)ccc2c1 do in these assays?
Hsp90 Hop PPI: -3%[11 µM]; ALOX15 inhib: 3%[11.4 µM]; Tau filament bind: 3.2µM*

What do the screens show for `C=CC1=C(C)C2=Cc3c(C=C)c(C)c4[n]3[Sn+2][n]3c(c(C)c(CCC(=O)O)c3=CC3=NC(=C4)C(C)=C3CCC(=O)O)=CC1=N2`?
Hsp90 Hop PPI: 32µM*; ALOX15 inhib: inconclusive; Tau filament bind: inconclusive

Results for O=C(Nc1ccc2c(c1)OCCO2)c1ccco1 ?
USP2a inh: 4%; Hsp90 Hop PPI: -2%; ALOX15 inhib: 5%; Tau filament bind: 1%

What do the screens show for `Cc1ccccc1-c1nc(CN2CCC(C(=O)O)CC2)c(C)o1`?
Hsp90 Hop PPI: -1%; ALOX15 inhib: 2%; Tau filament bind: -10%

Results for Fc1ccc(Nc2nc(-c3ccoc3)nc3ccccc23)cc1 ?
USP2a inh: 144%; Hsp90 Hop PPI: -4%; ALOX15 inhib: 0%; Tau filament bind: 13µM*

Results for COc1ccc(N(CC(=O)Nc2cc(OC)ccc2OC)S(=O)(=O)c2c(C)nn(C)c2C)cc1 ?
Hsp90 Hop PPI: -11%; ALOX15 inhib: -1%; Tau filament bind: 13%

How did CCOC(=O)c1csc(Nc2nc3ccc(F)cc3s2)n1 do in these assays?
PK Bst: 1.2*; USP2a inh: 27%; Hsp90 Hop PPI: -1%; ALOX15 inhib: 28%; Tau filament bind: 131%; GBA activity: >77

What do the screens show for `CC(=NC1CCCCC1)C1=C(O)c2ccccc2C1=O`?
USP2a inh: 6%; Hsp90 Hop PPI: -5%; ALOX15 inhib: 0%; Tau filament bind: 16µM*

What do the screens show for `O=C(COc1ccc(Cl)cc1)Nc1ccc(Cl)cn1`?
PK Bst: inactive; USP2a inh: 2%; Hsp90 Hop PPI: 10%; ALOX15 inhib: -3%; Tau filament bind: 17%

How did c1ccc(CSc2nnc(-c3c[nH]c4ccccc34)o2)cc1 do in these assays?
USP2a inh: -23%; Hsp90 Hop PPI: 1%; ALOX15 inhib: -15%; Tau filament bind: 62%; GBA activity: >77

What do the screens show for `COc1cccc(Cn2c(=O)c(-c3cccc(Cl)c3)nc3cncnc32)c1`?
USP2a inh: 38%; Hsp90 Hop PPI: -16%; ALOX15 inhib: inconclusive; Tau filament bind: 20µM*

What do the screens show for `CCN(C(=O)c1cc(Cl)ccc1OC)C1CCCCC1`?
USP2a inh: 0%[7.66 µM]; Hsp90 Hop PPI: -2%[11 µM]; ALOX15 inhib: -1%[11.4 µM]; Tau filament bind: -7%[11.4 µM]

Results for CN(C)CC(=O)N1c2ccccc2CCc2ccc(NC(=O)c3ccc(N)cc3)cc21 ?
PK Bst: >57; USP2a inh: 22%; Hsp90 Hop PPI: -17%; ALOX15 inhib: -6%; Tau filament bind: 16µM*; GBA activity: >77

Results for c1ccc(-c2nc3ccccc3c3nncn23)cc1 ?
USP2a inh: 7%; Hsp90 Hop PPI: 0%; ALOX15 inhib: 9%; Tau filament bind: 88%; GBA activity: >77

What do the screens show for `CC1(c2ccc(OC(F)F)cc2)NC(=O)N(CC(=O)Nc2ccc3c(c2)OCO3)C1=O` (stereo unspecified)?
PK Bst: >57; USP2a inh: 15%; Hsp90 Hop PPI: -5%; ALOX15 inhib: -1%; Tau filament bind: -12%; GBA activity: >77

What do the screens show for `CCNc1ncc2nc(CCc3ccccc3)c(=O)n(Cc3ccc(F)cc3)c2n1`?
USP2a inh: 136%; Hsp90 Hop PPI: -5%; ALOX15 inhib: -1%; Tau filament bind: 26%

What do the screens show for `Cc1cc(NCCN2CCOCC2)n2ncc(-c3ccccc3)c2n1`?
USP2a inh: 9%; Hsp90 Hop PPI: 2%; ALOX15 inhib: 9%; Tau filament bind: -14%

High-throughput results deposited in PubChem BioAssay by National Center for Advancing Translational Sciences (NCATS).
